Measurements from the supplement of paper PMC6555819.

Assays:
Assay in all cases: PBM binding z-score (relative to random genomic background probes); higher = stronger binding; sequences stand for … in GC…GCGATTGACAGCGTAGAATGAAGG
[1] = system: PPARg:RXRa DBDmut IVT, anti-RXR (DBD mutation: RXRa K156A/R161A, NR concentration 270 nM, RXRa partner concentration 90 nM)
Outline: (§1)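 On custom Agilent 4×180K arrays, double-stranded probes with 34-nt variable regions carried direct-repeat seeds, single-nucleotide variants, half-site ablations or random human genomic background. Ligand-free nuclear receptor dimers were applied for 1 h, and binding was read with antibodies against each partner (one per run). Binding z-scores come from regression-normalized fluorescence, with the random background probes as reference.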

[2] = system: PPARg:RXRa IVT, anti-PPARg (NR concentration 270 nM, RXRa partner concentration 90 nM)
Outline: as §1

[3] = system: PPARg DBDmut:RXRa IVT, anti-PPARg (DBD mutation: PPARg1 K132A/R137A, NR concentration 270 nM, RXRa partner concentration 90 nM)
Outline: as §1

[4] = system: PPARg DBDmut IVT, anti-PPARg (DBD mutation: PPARg1 K132A/R137A, NR concentration 270 nM)
Outline: as §1

[5] = system: PPARg homodimer (NR concentration 180 nM)
Outline: as §1

[6] = system: PXR:RXRa (NR concentration 270 nM, RXRa partner concentration 90 nM)
Outline: as §1

[7] = system: PXR homodimer (NR concentration 270 nM)
Outline: as §1

[8] = system: RARa:RXR (NR concentration 270 nM, RXRa partner concentration 90 nM)
Outline: as §1

[9] = system: RARa homodimer (NR concentration 270 nM)
Outline: as §1

[10] = system: RARb:RXRa (NR concentration 270 nM, RXRa partner concentration 90 nM)
Outline: as §1

[11] = system: RARb homodimer (NR concentration 270 nM)
Outline: as §1

[12] = system: RARg homodimer (NR concentration 270 nM)
Outline: as §1

[13] = system: RXRa DBDmut IVT, anti-RXR (DBD mutation: RXRa K156A/R161A, NR concentration 90 nM)
Outline: as §1

[14] = system: RXRa homodimer (NR concentration 180 nM)
Outline: as §1

[15] = system: THRa:RXRa (NR concentration 90 nM, RXRa partner concentration 90 nM)
Outline: as §1

[16] = system: THRa homodimer (NR concentration 90 nM)
Outline: as §1

[17] = system: VDR homodimer (NR concentration 270 nM)
Outline: as §1

[18] = system: VDR:RXRa (NR concentration 270 nM, RXRa partner concentration 90 nM)
Outline: as §1

Sequence	PBM binding z-score [1]	PBM binding z-score [2]	PBM binding z-score [3]	PBM binding z-score [4]	PBM binding z-score [5]	PBM binding z-score [6]	PBM binding z-score [7]	PBM binding z-score [8]	PBM binding z-score [9]	PBM binding z-score [10]	PBM binding z-score [11]	PBM binding z-score [12]	PBM binding z-score [13]	PBM binding z-score [14]	PBM binding z-score [15]	PBM binding z-score [16]	PBM binding z-score [17]	PBM binding z-score [18]
TCTCGGAGGACACGAAACGTCAGAGCTCGACATC	1.4	0.0714	-0.35	-0.247	-0.276	-0.408	-0.586	-0.175	-0.713	1.25	0.176	1.27	0.694	0.0278	1.1	0.276	-0.34	
TCTGCTATGTCAACGATGGTCAGCTAATCTGCTA	0.814	-0.00611	0.00527	-0.18	-1.25	-0.217	-1.19	-0.446	-1.27	0.575	0.0556	0.346	0.208	-0.181	-0.297	-1.24	-1.12	
TCTCGGAGGACACGAAAGGTCAGTGCTCGACATC	1.47	1.67	-0.413	-0.365	3.45	3.79	0.68	4.07	1.12	4.13	4.96	5.21	1.23	3.34	3.49	1.51	1.24	2.92
ATCGAAAGGTCGAGGAGGTGAGTATACACCGTTT	0.255	1.9	1.49	0.557	1.47	2.86	0.184	3.41	0.666	3.94	2.92	4.23	0.868	4.21	2.85	-0.12	0.435	4.25
GATACAGGGTCAGCTAGAGGGCAGAGTATGGAAA	1.36	2.69	1.37	0.18	4.2	4.38	0.747	5.63	1.68	4.51	4.04	5.53	1.71	4.61	3.18	1.05	1.68	
GCTGCTAGGTCATGTTGGTCAGCTAACGGGTACG	4.28	3.3	0.275	1.15	2.55	1.49	-0.31	2.42	0.287	3.69	3.21	4.33	1.85	2.51	2.83	1.39	1.44	
ATCGAAACGTCGACGAGGTGAGTATACACCGTTT	-0.306	0.572	0.364	1.43	-0.489	-0.346	-0.33	-0.0607	0.109	-0.0586	-0.247	0.527	-0.148	0.362	1.1	0.23	-0.146	-0.119
CCTACTGGGCCAAAGGACATTGATTCCAATGCTC	4.14	4.09	-0.131	-0.115	0.47	-0.488	-0.554	-0.324	-0.235	0.93	0.475	0.664	-0.27	0.166	-0.11	-0.145	-0.13	
TAGCCTAGGTCATTGGGCTAGTATAGTACGCATC	1.65	3.11	0.176	-0.547	0.811	1.4	-0.602	1.91	-0.44	3.46	2.59	4.2	1.47	2.84	2.71	0.251	0.989	2.03
CCTTACGGGTCCCTGACAGGTTATAGCATTTGGA	-0.486	-0.544	-1.04	-1.23	0.149	-0.106	-0.274	-0.0622	0.466	0.205	0.357	0.233	-0.553	0.295	0.389	-0.0756	0.0432	
GCTAGTGGGTCAGTAAAAGGTCACACACCGGTCG	6.37	6.63	1.17	1.14	6.87	5.62	1.8	7.01	2.96	5.12	5.72	6.65	0.518	6.21	4.09	1.66	2.18	
ACTAATTGGTCAGCTGAGGTCACACACAATTCGG	1.58	2.86	1.1	1.2	2.75	5.67	1.67	4.72	1.56	3.91	4.72	4.46	1.68	4.65	5.12	5.41	3.46	
TCTGCTGGGTCAACGATGGTCAGCTAATCTGCTA	3.36	3.7	1.06	0.239	0.518	1.46	-1.34	2.07	-1.24	3.6	2.96	4.31	0.782	2.58	2.65	-0.44	-0.395	1.62
CCTAGTTGGTCAGGAGGTCACAAACCGGATATGA	1.35	3.19	0.681	-0.00546	3.21	3.77	1.38	4.45	2.04	3.37	3.97	4.1	0.534	4.38	3.31	2.01	2.44	
CCGACTGGGGCAACGGTTACCATACTCAGTACGA	3.8	3.87	-0.196	-0.486	0.34	-0.591	-0.155	-0.576	-0.579	0.784	0.463	0.749	-0.399	0.0122	-0.149	-0.243	-0.248	-0.409
CCTTACGGGTCACTGACAGGTCATAGCATTTGGA	3.69	3.99	0.0751	0.785	4.06	5.34	0.53	6.69	1.34	4.53	4.59	5.71	1.79	6.67	3.98	0.878	2.15	

Sequence	PBM binding z-score [1]	PBM binding z-score [2]	PBM binding z-score [3]	PBM binding z-score [4]	PBM binding z-score [5]	PBM binding z-score [6]	PBM binding z-score [7]	PBM binding z-score [8]	PBM binding z-score [9]	PBM binding z-score [10]	PBM binding z-score [11]	PBM binding z-score [12]	PBM binding z-score [13]	PBM binding z-score [14]	PBM binding z-score [15]	PBM binding z-score [16]	PBM binding z-score [17]	PBM binding z-score [18]
CGAACTAGGTCAACGACAGTGAATCTCCGCACGC	7.66	7.96	4.33	5.05	2.87	0.983	-0.0485	1.99	-0.0648	3.83	2.87	4.2	1.61	2.45	2.54	1.08	0.435	
AGCGAAAGGTCGAAGGTGAGTATACCCACCCGAA	0.0438	2.06	0.39	-0.438	1.16	2.97	-0.17	4.28	0.406	3.6	2.44	4.05	0.876	5.09	2.04	-0.329	0.312	
CCTAGCAGGCCAGGTTCACTCAAGCATTTCGCTT	0.866	-0.316	-1.77	-0.982	-0.179	0.776	0.391	0.488	-0.298	0.579	0.543	0.106	2.28	0.844	0.5	0.0438	3.42	2.09
ATCGAAAGGTCGACGAGGAGAGTATACACCGTTT	0.291	1.39	1.26	0.739	1.33	2.4	0.432	3.03	0.544	3.66	2.37	3.81	1.18	3.91	2.27	-0.0264	0.681	
CCTTACGGGTCACTCCAGGTTCTAGCATCGGAGT	2.92	3.24	0.0574	-0.343	1.37	3.13	-0.323	3.39	0.55	3.63	2.64	4.07	1.4	4.18	4.32	0.0825	1.07	3.59
ATCGAAATGTCGTGAGGTGAGTATACAGAAAGGC	-0.876	0.356	1.2	0.426	-0.35	-0.158	-0.418	0.27	-0.172	0.61	0.113	0.683	-0.3	0.0827	1.74	1.16	-0.224	
CCTAGTTGGTCAAGGTCACACATGCTATAGGTAC	2.61	3.82	1.11	1.14	3.65	4.24	2.57	4.11	2.64	4.14	4.33	4.71	2.2	4.11	3.96	4.12	3.99	
CAAACTAGGTCAAAGGTCAAACTCGAGCCAACCA	8.72	9.06	5.54	4.24	5.23	7.03	2.84	8.96	3.29	5.81	5.32	8.15	3.04	10.5	4.85	2.14	4.14	
GATACAGGGTCAACTAGAGGCCAGAGTATGGAAA	2.63	3.97	1.7	0.682	3.88	4.77	0.995	6.02	0.807	4.8	3.92	5.56	2.92	6.53	3.79	0.92	2.44	
CGTCCAAGGTCACCAGGTCAGTGAAAGCGACGTG	4.53	5.56	0.432	-0.2	5.06	5.13	1.21	6.39	2.58	5.42	5.13	7.7	3.61	7.13	4.45	4.12	3.44	
TGGCCTAGGTCATGCGGGCCAGTATAGTGTCGGC	1.03	2.44	-0.76	-1.48	0.35	1.12	-0.591	2.07	-0.739	3.53	2.85	4.45	-0.03	3.03	2.68	0.284	0.128	
TAGCCTAGGTCATGCGGGCCAGCATAGTGTCGGC	1.81	2.94	0.0937	-0.357	1.08	1.52	-0.642	2.1	-0.53	3.59	2.9	4.27	0.374	3.13	3	0.747	0.502	
ATCGTAAGGTCGTGAGGTGAGTATACAGAAAGGC	0.0684	1.65	1.19	1.05	1.4	2.22	0.545	3.29	0.99	3.11	2.41	2.71	2.09	3.5	3.65	2.95	1.45	2.8
TCTCGGAGGACACGAAGGTCAGCGCTTTCCAGAG	1.48	1.41	-0.389	-0.884	2.23	2.49	0.985	3.06	0.313	3.95	3.93	4.24	0.82	2.38	3.23	1.21	1.46	
ACTCGGAGGACAAACGTCAGAGCTACGCCAGTGA	-0.0796	-0.507	-0.617	-0.00127	-0.209	-0.77	-0.0928	-0.299	-0.122	0.951	0.0238	1.15	0.497	-0.425	0.312	-0.476	-0.183	
GCTCGGAGGACAAGGTCAGGGCTTTGTCCGTAGA	-0.354	1.3	-0.608	-0.233	0.661	2.03	-0.681	2.71	-0.898	3.83	3.31	4.39	0.229	3.18	3.22	1.75	0.358	
